What all share (experiment): PBM binding z-score (relative to random genomic background probes); higher = stronger binding; sequences stand for … in GC…GCGATTGACAGCGTAGAATGAAGG
The subject of experiment [1] is RARb homodimer (NR concentration 270 nM). Put shortly:
(§1)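 Custom Agilent 4×180K protein-binding microarrays carried double-stranded probes. Their 34-nt variable regions held direct-repeat seeds, single-nucleotide variants, half-site ablations and random human genomic background sequences. Arrays were incubated 1 h with ligand-free nuclear receptor dimers in PBS pH 7.4, 2% milk, 0.02% Triton X-100, 1 mM DTT, 0.2 mg/mL BSA and 0.4 mg/ml salmon testes DNA. Antibodies against each partner (one per run) detected binding, and scanned fluorescence was regression-normalized. Binding z-scores use random background probes as reference.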

The subject of experiment [2] is RARg:RXRa (NR concentration 270 nM, RXRa partner concentration 90 nM). Put shortly:
as §1

In experiment [3] the test system is RARg homodimer (NR concentration 270 nM). The gist of the method: as §1
The subject of experiment [4] is RXRa DBDmut IVT, anti-RXR (DBD mutation: RXRa K156A/R161A, NR concentration 90 nM). The gist of the method:
as §1

Experiment [5] concerns RXRa homodimer (NR concentration 180 nM). Put shortly: as §1
For experiment [6], the system named is THRa:RXRa (NR concentration 90 nM, RXRa partner concentration 90 nM). Put shortly:
as §1

The subject of experiment [7] is THRa homodimer (NR concentration 90 nM). The gist of the method:
as §1

Experiment [8] concerns VDR homodimer (NR concentration 270 nM). Put shortly:
as §1

On to CAAACAGGGTCAGCTAGGCCAGAGTAGGGACGGC, for which the PBM binding z-score was determined as 3.2 in experiment [1]; 4.72 in experiment [2]; 4.56 in experiment [3]; 1.83 in experiment [4]; 4.56 in experiment [5]; 2.94 in experiment [6]. In addition, the PBM binding z-score stood at 0.733 in experiment [7] and 1.44 in experiment [8].

CCTGCTAGGTCACTGGTCAGCTAAAGCAGCTCGC: the PBM binding z-score in experiment [1] is 3.08; in experiment [2] it was 3.82; in experiment [3], 4.65; in experiment [4], 1.68; in experiment [5], 2.59; in experiment [6], 2.7. In addition, the figures for the PBM binding z-score in experiment [7] and in experiment [8] were 0.97 and 0.123, respectively.

Regarding GATACAGGGTTAGCTAGAGGCCAGAGTATGGAAA, the PBM binding z-score in experiment [1] was 0.99; in experiment [2] it was 3.12; in experiment [3] it was 0.756; in experiment [4], -0.477; in experiment [5], 0.857; in experiment [6] it was 1.23. In addition, the PBM binding z-score in experiment [7] was -0.252; in experiment [8] it was 0.162.

Consider CCTACTGGGCCAAGGTCGTTGATCAGTCAAAGCA, for which the PBM binding z-score in experiment [1] is 0.763; in experiment [2], 0.488; in experiment [3], 0.541; in experiment [4], -0.262; in experiment [5], 0.465; in experiment [6], 1.31. The PBM binding z-score in experiment [7] turned out to be 0.184; in experiment [8], 1.19.

With ATCGAAAGGTCGAATGTGAGTATACCCACCCGAA, the PBM binding z-score is 2.63 in experiment [1]; 3.91 in experiment [2]; 3.72 in experiment [3]; 1.77 in experiment [4]; 4.23 in experiment [5]; 2.01 in experiment [6]. For the same sequence, the PBM binding z-score in experiment [7] is -0.0283; in experiment [8] it was 1.

As to GCGTCTGGGGCAAAGCAGGTTACCATAAGGTTGG, the PBM binding z-score was 1.13 in experiment [1]; 0.435 in experiment [2]; 0.815 in experiment [3]; -0.387 in experiment [4]; 0.339 in experiment [5]; 3.04 in experiment [6]. Further, the PBM binding z-score in experiment [7] is 0.0693; in experiment [8] it was -0.358.

In the case of AGAATGAGGTTACCAAAGATCAGGGAGACGCTTG, the PBM binding z-score in experiment [1] was 0.689; in experiment [2] it was 2.21; in experiment [3] it was 1.8; in experiment [4] it was 1.28; in experiment [5], 2.77; in experiment [6], 2.86. In addition, the PBM binding z-score amounted to 0.711 in experiment [7] and 0.443 in experiment [8].

Turning to CCTATCAGGCCAGGGTCACTCAAGCATTTCGCTT, the PBM binding z-score came to 2.88 in experiment [1]; 3.19 in experiment [2]; 2.62 in experiment [3]; 0.325 in experiment [4]; 3.65 in experiment [5]; 3.19 in experiment [6]. The figures for the PBM binding z-score in experiment [7] and in experiment [8] were 1.36 and 1.33, respectively.

In the case of CGAAGTAGGTCAGAACAGGACAGTGAAGGATGAT, the PBM binding z-score in experiment [1] amounted to 2.04; in experiment [2], 2.23; in experiment [3] it was 3.23; in experiment [4] it was 0.286; in experiment [5], 1.37; in experiment [6], 3.52. Moreover, the PBM binding z-score in experiment [7] is 0.146; in experiment [8], 0.1.

Turning to CCTACTGGGCCATTCAGTGGTCATTGATCATATG, the PBM binding z-score in experiment [1] was 0.199; in experiment [2], 0.241; in experiment [3], 0.159; in experiment [4] it was -0.408; in experiment [5], -0.279; in experiment [6], -0.329. In addition, the values for the PBM binding z-score in experiment [7] and in experiment [8] were -0.878 and -0.288, respectively.

GCTCGGAGCACAAGGTCAGAGCTTTGTCCGTAGA: the PBM binding z-score in experiment [1] is 2.85; in experiment [2], 2.63; in experiment [3] it was 2.19; in experiment [4], 0.228; in experiment [5], 2.25; in experiment [6], 2.75. For the same sequence, the PBM binding z-score came out at 0.948 in experiment [7] and 0.184 in experiment [8].

With AATACAGGGTCACTAGGCCAGACTAGGTACGAAT, the PBM binding z-score was found to be 3.25 in experiment [1]; 5.28 in experiment [2]; 4.68 in experiment [3]; 2.72 in experiment [4]; 5.35 in experiment [5]; 3.44 in experiment [6]. For the same sequence, the PBM binding z-score in experiment [7] is 1.22; in experiment [8] it was 2.17.

Consider TCTGCTAGGTCAACTATGGTCAGCTAATCTGCTA, for which the PBM binding z-score in experiment [1] is 3.57; in experiment [2], 4.26; in experiment [3] it was 5.22; in experiment [4] it was 1.45; in experiment [5] it was 3.13; in experiment [6] it was 3.87. Further, the figures for the PBM binding z-score in experiment [7] and in experiment [8] were 0.915 and 0.149, respectively.

On to TAGCCTAGGTCTTTGGGCCAGTATAGTACGCATC, for which the PBM binding z-score in experiment [1] was -0.337; in experiment [2], -0.253; in experiment [3] it was -0.164; in experiment [4], -0.783; in experiment [5] it was -0.392; in experiment [6] it was -0.218. The PBM binding z-score in experiment [7] is -0.674; in experiment [8], -0.826.

As to ACTAGCAGGCCAAGTTTGGGTGACTCAAACAAAG, the PBM binding z-score in experiment [1] was 0.251; in experiment [2] it was 0.0882; in experiment [3], -0.216; in experiment [4], -0.308; in experiment [5], -0.222; in experiment [6], 0.796. Besides, the PBM binding z-score was -0.161 in experiment [7] and -0.571 in experiment [8].

As for CCTACCAGGCCAATCTGGGTCACTCAAGGCTTGA, the PBM binding z-score in experiment [1] is 2.5; in experiment [2], 1.37; in experiment [3], 1.64; in experiment [4], -0.157; in experiment [5] it was 1.01; in experiment [6] it was 3.84. In addition, the PBM binding z-score in experiment [7] worked out at 1.34; in experiment [8], 0.435.

For CCTACTGGGCCAAAGTTCATTGATTCCAATGCTC, the PBM binding z-score in experiment [1] turned out to be 3.34; in experiment [2], 3.23; in experiment [3], 2.56; in experiment [4], 2.37; in experiment [5] it was 2.73; in experiment [6] it was 1.44. Further, the values for the PBM binding z-score in experiment [7] and in experiment [8] were 0.0374 and 3.96, respectively.

In the case of AGAACGAGGGCACGCTGAGTTGTTAGCAGAGTAG, the PBM binding z-score was 1.16 in experiment [1]; 1.85 in experiment [2]; 2.11 in experiment [3]; 1.95 in experiment [4]; 1.55 in experiment [5]; 1.73 in experiment [6]. Moreover, the PBM binding z-score in experiment [7] is -0.0744; in experiment [8], 1.29.

These data come from the supplement of paper PMC6555819.
